Source: ChEMBL document CHEMBL3988442, “University of Dundee, Small-Polar-MMV Screening Library” (2021)
The campaign covered roughly 48,000 compounds. About 13,000 (27%) showed an effect of 50% or more. This is one part of the list.

system: Wolbachia pipientis; experiment: Anti-Wolbachia Cell-Based Screen; format: functional; design: scale not given: in the data most compounds retested in dose-response had high values; conditions: 5 µM

SMILES	Percent Effect
O=C(CSC1CCc2ccccc2NC1=O)NCCc1ccco1 (stereo not drawn)	9.555%
O=C(c1nc(=O)[nH][nH]1)N1CCC2(CCCCC2)C1	-9.423%
Cn1ncnc1-c1ccnc(NCCCc2ccncc2)n1	-3.782%
O=C(c1ccc(Cl)s1)N1CCC2(COc3ncccc3S(=O)(=O)N2)C1 (stereo not drawn)	106.8%
CCCC1(CO)CCCN(Cc2ncccn2)C1 (stereo not drawn)	-3.233%
CC(NCc1cnc(C2CCC2)s1)c1cccc(-n2ccnc2)c1 (stereo not drawn)	-10.94%
CN(C(=O)C1CSCN1S(=O)(=O)c1ccc(F)cc1)C1CC1 (stereo not drawn)	5.468%
CC(=O)N1CCC2(CC1)CC(NC(=O)N(C)C)c1cc(C)ccc12 (stereo not drawn)	112.2%
Cl.NCC1CCC(c2c(C(=O)NCCO)sc3ccccc23)CC1 (stereo not drawn)	105.7%
CC(C)(CNC(=O)C1CCCN1S(C)(=O)=O)N1CCOCC1 (stereo not drawn)	0.9982%
Cc1ccc(CN2C[C@H]3C[C@H](C(=O)NCC4CC4)N(C)[C@H]3C2)o1	105.7%
COCc1nnc(-c2cccc(C(=O)N(C)CC(C)(C)C)c2)o1	1.349%
O=C(O)CSc1nnc(-c2ccco2)n1-c1ccccc1C(F)(F)F	-16%
N#Cc1ccccc1OCCN1CCC(N2CCNC2=O)CC1	-2.122%
O=C(NC[C@H]1OC[C@@H]2CCN(C3CCOCC3)C[C@@H]21)c1ccncc1.O=C(O)C(F)(F)F.O=C(O)C(F)(F)F	-8.097%
CC(C)n1ccnc1C1CCN(C(=O)c2ccccn2)CC1	-22.55%
CS(=O)(=O)c1ccc(C(O)CN2CCC(c3ccn[nH]3)CC2)cc1 (stereo not drawn)	-3.645%
Cc1ccc(N2CC[C@@H]3[C@@H]2CCN3C(=O)Cc2ccsc2)nn1.O=C(O)C(F)(F)F	97.7%
O=C(O)C(F)(F)F.O=C([C@@H]1C[C@H]2[C@H](CCN2Cc2nccs2)O1)N1CCOCC1	-8.158%
COCC(=O)Nc1ccccc1-c1ccc(=O)n(C)n1	7.916%
O=C(O)C(F)(F)F.O=C(O)C(F)(F)F.O=C(O)c1cc2c(nc1-c1cncnc1)CCN(C1CCOC1)CC2 (stereo not drawn)	-20.41%

SMILES	Percent Effect
O=C(O)C(F)(F)F.O=C(c1ccc(O)cc1)N1C[C@@H]2CCN(c3cccnc3)C[C@@H]2C1	9.269%
Cc1cc(CN2CCN(c3ccnc(-c4ccccc4)n3)CC2)no1	122.7%
Cc1cnn(CC(C)NCc2cc(=O)n3cc(C)ccc3n2)c1 (stereo not drawn)	5.917%
CN(CCC(O)c1ccccc1)Cc1ccccc1C#N (stereo not drawn)	111.8%
CN1CCC(N(C)C[C@H]2CC[C@@H](Cc3cccc(CO)c3)O2)CC1	-29.03%
O=C(CNC1CCc2ncnn2C1)N(Cc1cccs1)C1CC1 (stereo not drawn)	0.7257%
COc1ccc(C(=O)NCCCNc2ncccn2)c(OC)c1	-2.256%
Cc1ncsc1CN(C)C(=O)CC1CCOc2ccccc21 (stereo not drawn)	5.103%
CC(C)c1noc(CCC(=O)N2CCN(C)CC2c2ccccc2)n1 (stereo not drawn)	2.762%
CN(C)CC1COCCN1C(=O)C1(c2cccs2)CCCC1.O=CO (stereo not drawn)	-9.313%
CCn1c(N)nc2cc(C(=O)N3CCN(CC(F)(F)F)CC3)cnc21	-2.793%
CCOCC(=O)N1CCCn2c(CN3CCOCC3)nnc2C1	89.68%
CCN(CC)C(=O)c1ccn(COc2cc(C)cc(C)c2)n1	11.03%
CN(C)Cc1cc(=O)n2c(n1)CN(C(=O)Cc1cccs1)CCC2.O=C(O)C(F)(F)F	4.562%
CN(CC(=O)NC(Cc1ccccc1)C1CCCC1)S(C)(=O)=O (stereo not drawn)	1.289%
Cc1nc(C2CCCN2C(=O)CCCOc2cccc(F)c2)no1 (stereo not drawn)	-14%
CC(C)CC(O)C1CCN(Cc2cnc(-c3cccs3)nc2)CC1 (stereo not drawn)	3.832%
CN1CCN(CC[C@@H]2CC[C@H](O)[C@@H](C(=O)Nc3ccccc3)O2)CC1	-5.857%
Cc1oc(C(C)C)cc1C(=O)N1C[C@H]2CC[C@@H]1CN(C(=O)N(C)C)C2	-18.45%
O=C(c1cc(-c2ccco2)nc2c(Cl)cccc12)N1CCS(=O)(=O)CC1	-1.812%
CN(C)c1ncc(-c2ccc(C(N)=O)cc2)c(C2CNCCO2)n1 (stereo not drawn)	99.82%

SMILES	Percent Effect
CCO[C@@H]1CC[C@H]2[C@H]1OCCN2CCOCc1ccccc1.O=C(O)C(F)(F)F	-21.46%
CC(=O)N1CC[C@H]2OCC[C@@H](C(=O)Nc3cccnc3C)[C@H]2C1	87.27%
COc1cccc(N2CCN(C(=O)c3ccc(=O)n(C)c3)CC2)c1	-5.711%
CCOC(=O)c1ccc(CNC(=O)c2ccncc2Cl)o1	1.896%
CCN(CC)C(=O)c1c(Cl)cnn1CC	102.5%
O=C(NCC1CC1)[C@H]1C[C@@H]2CN(C(=O)NCC3CCCCC3)C[C@H]1O2	9.811%
CC(=O)c1cccc(OCCCC(=O)N(C)Cc2cnn(C)c2)c1	-7.913%
CNc1nc2c(c(C(=O)N3CCCC3)n1)CN(C(=O)C1CCCC1)CC2	99.86%
CC(C)c1cc(C(=O)N2C[C@@H](C)[C@](O)(C3CC3)C2)[nH]n1	9.432%
Cc1cccc(CN2C[C@@H]3COC[C@]3(COc3ccc(C#N)cn3)C2)n1	-1.985%
O=C(NCCCn1cncn1)NCC(c1ccccc1)N1CCCC1 (stereo not drawn)	9.834%
O=C(O)C(F)(F)F.O=C(O)C(F)(F)F.c1cc(CN2CCO[C@H]3[C@H](OCCN4CCCC4)CC[C@@H]32)co1	81.09%
COCCCN1C(=O)CC[C@H]2CN(c3ccc(C(N)=O)cn3)CC[C@H]21	-7.977%
O=C(c1ccc(-n2ccnc2)cc1)N1CCCC(n2ccnc2)C1 (stereo not drawn)	120.2%
C1CC(c2noc(C3CC3)n2)CN(CCOCC2CC2)C1 (stereo not drawn)	14.88%
Cl.Cn1nc(C2CCCN(Cc3ccc(F)cc3)C2)c2nccnc21 (stereo not drawn)	103.8%
COc1ncccc1CNC(=O)NC1CCOc2ccccc21 (stereo not drawn)	3.95%
CCC(CO)N(Cc1ccsc1)Cc1c(C)nn(C)c1Cl (stereo not drawn)	83.51%
Cc1ccc(N2CC[C@@H]3O[C@@H](COCc4cccnc4)CC[C@@H]32)nn1.O=C(O)C(F)(F)F.O=C(O)C(F)(F)F	4.893%
O=C(NCCn1ccnc1-c1cc2n(n1)CCNC2)c1ccc(F)cc1	10.43%
O=C(O)C(F)(F)F.O=C(c1ccoc1)N1CC[C@H]2OCC[C@@]2(COc2ncccc2F)C1	0.551%
